From PubChem BioAssay (NCATS) come the findings set out here.

Inconclusive results are not listed. Activity calls are given as the source filed them. The call rests on the fitted dose curve; in most records, active means well fitted curve in the direction sought with a large enough effect; inconclusive means small, poorly fitted or top-dose-only effect, or another doubt; inactive means no such curve, though single readings can be large; an effect the other way counts as inactive or inconclusive.

Test [1] in a line: HEK293 18hr Apoptosis Induction qHTS against the NCATS CANVASS Library (AID 1347357). Further: potency means the concentration at half of the fitted maximal effect. The method, boiled down:
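HEK293 cells (500/well, DMEM + 10% FBS) treated with an 11-point series for 18 h at 37 degrees C. Caspase-3/7 activity read by Caspase-Glo luminescence after 15 min at room temperature.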

Test [2] in a line: HEK293 12hr Apoptosis Induction qHTS against the NCATS CANVASS Library (AID 1347361). Further: potency means the concentration at half of the fitted maximal effect. The method, boiled down: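 HEK293 cells (500/well) were exposed to an 11-point qHTS concentration series for 12 hours at 37 degrees C. Caspase-3/7 activity was then read by DEVD-substrate luciferase luminescence after 15 min at room temperature.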
(In qHTS, concentration-response curves come from the screen itself.)

Test [3] in a line: Secretion counterscreen for inhibitors of the SERCaMP assay screened against the NCATS CANVASS Library (AID 1347390).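 Further: light from luciferase secreted into medium read as a measure of general secretion.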 Further: potency means the concentration at half of the fitted maximal effect. Put shortly: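 SH-SY5Y cells with constitutively secreted GLuc reporter, 1000 cells/well, treated 20 h at 37C with compounds at 0.001 - 77 uM final; secreted luciferase read as luminescence after coelenterazine; Brefeldin A as positive control.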
(In general: Counterscreens check selectivity or assay interference.)

The nature of test [4]: UWB1.289 Cancer Cell Toxicity qHTS against the NCATS CANVASS Library (AID 1347347). Further: nearly all actives have a fitted effect of over 60% in size. Further: potency means the concentration at half of the fitted maximal effect. Put shortly:
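Following a 4 h pre-incubation of 1000 seeded cells, compounds were pinned in an 11-pnt dilution series and left for 72 h; viability then came from CellTiter-Glo.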

The nature of test [5]: KB-3-1 Cancer Cell Toxicity qHTS against the NCATS CANVASS Library (AID 1347366). Further: nearly all actives have a fitted effect of over 75% in size. Further: potency means the concentration at half of the fitted maximal effect. Put shortly: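 KB-3-1 cells (500/well) in DMEM with 10% FBS were exposed to compounds for 72 h at 37C. Viability was read by CellTiter-Glo luminescence.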
The nature of test [6]: qHTS for Hypoxia signaling pathway (HIF-1) antagonists against the NCATS CANVASS Library (AID 1347374). Further: nearly all actives have a fitted effect of over 60% in size. Further: potency means the concentration at half of the fitted maximal effect. The method, boiled down:
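HRE-bla ME-180 cells in medium with 0.5% dialyzed FBS received compounds (11-point series) plus CoCl2 (60 uM addition stock) for 17 hrs at 37C. Beta-lactamase activity read with CCF4 (405 nm ex, 460/530 nm em); CellTiter-Glo viability measured in same wells.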

Test [7] is described as follows: qHTS for Antimalaria activity screened against the NCATS CANVASS Library (AID 1347380). Further: nearly all actives have a fitted effect of over 40% in size. Further: potency means the concentration at half of the fitted maximal effect. The method, boiled down: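 Dd2 strain, infected erythrocytes 2.5% Hct final / 0.3% parasitemia. 11-pt qHTS titration, 72 h, 37C, 5% O2, 5% CO2. Lysis buffer + SYBR Green, 18 h, fluorescence 485/535 nm.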
Test [8] is described as follows: Inflammasome Signaling qHTS Counterscreen: IL-1-beta AlphaLISA counterscreen against the NCATS CANVASS Library (AID 1347381).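 Further: cell-free check with purified IL-1β in medium and no THP-1 cells; series mostly up to about 57 µM.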 The method, boiled down: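 Cell-free interference check: compounds added to medium spiked with 4 pg purified IL-1β. Anti-IL-1β acceptor beads (6 ug/mL) with 0.6 nM biotinylated antibody added for 1 h at RT, then streptavidin donor beads (24 ug/mL) for 30 min in the dark. AlphaLISA read at 680/615 nm.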

A short description of test [9]: qHTS for inhibitors of ER calcium dysfunction: SERCaMP assay screened against the NCATS CANVASS Library (AID 1347393).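 Further: series mostly up to about 77 µM; lower secreted reporter signal means inhibitor of ER calcium depletion; nearly all actives have a fitted effect of over 40% in size.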 The method, boiled down:
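qHTS in SH-SY5Y reporter cells: 16 h compound pretreatment, 4 h thapsigargin, then secreted Gaussia luciferase measured by luminescence.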

On to `CC1C(=O)C23CCC1C[C@]21O[C@@H]2C(C)(C)C=CC(=O)[C@@]23COC1=O` (stereo partly specified), for which the Potency result in [1], in test [2] and in test [3] was “inactive” throughout.

As for `C[C@]12CC[C@]3(C1)[C@H](CC2=O)CC(OC(=O)c1ccccc1)[C@H]1[C@@](CO)(C(=O)O)CCC[C@@]13C` (stereo partly specified), the Potency entry in test [4] was “inactive”.

Take `O=C(O)[C@@]12COC3(O)C1CCN1CC[C@H]3[C@@H]1c1c2[nH]c2ccccc12`: the Potency result in test [2], in test [5], in [6] and in test [7] was “inactive” throughout.

As to `CC(=O)NC[C@@H]1O[C@H](CC/C=C(C)/C(C)=C/C=O)[C@H](C)C[C@H]1O`, the Potency entry in test [4], in [1], in [6] and in [7] was “inactive” each time. For the same compound, the call in test [8] was inactive.

For the compound `CCCCCCCCCCCCCCCC(=O)OC/C=C(\C)CCCC(C)CC(C)C(C)C` (stereo unspecified), in test [4], the Potency entry was “inactive”. Further, in [7], the Potency was 0.0019 µM (active). Further, the result in test [8] was inactive.

With `C=CC(=C)CC[C@]1(C)[C@H]2C[C@H](OC(=O)C(C)CC)C=C3[C@H](OC(C)=O)O[C@H](OC(C)=O)[C@@]32[C@H](OC)C[C@@H]1C` (stereo partly specified), the Potency in test [1] was 13.6 µM (active); in test [2], 17.1 µM (active); in [5] it was 6.79 µM (active); in [6] it was 4.86 µM (active); in test [7] it was 0.545 µM (active). The compound was classed as inactive in test [8].

Take `CN1C(=O)C2C(N=CN2C)N(C)C1=O` (stereo unspecified): the Potency entry in [4], in [1], in test [2], in test [5], in test [6] and in test [7] was “inactive” throughout. Moreover, the Potency result in test [9] was “inactive”.

Take `CCC[C@@H](C)/C=C(\C)[C@H](O)[C@H](C)/C=C/CC[C@@H](O)[C@H](C)[C@H](O)[C@H](C)[C@H](O)[C@H](C)[C@H]1O[C@H]([C@H](C)C(=O)O)CC[C@@H]1C`: the Potency is 6.66 µM (active) in test [4]; 11.8 µM (active) in test [5]; 2.98 µM (active) in test [6]; 5.94 µM (active) in test [7]; 38.4 µM (active) in [3]. Also, the Potency entry in test [1] and in [2] was “inactive” throughout. The compound was classed as inactive in test [8].

For the compound `C=C1C[C@@]23C=CC(=O)[C@@](C)(CCC(=O)Nc4c(O)ccc(C(=O)O)c4O)C2C[C@@H]1C(O)C3` (stereo partly specified), the Potency result in test [4], in [6], in test [7], in test [3] and in test [9] was “inactive” throughout. The result in test [8] was inactive.

Turning to `O=C1C[C@@H](c2ccc(O)c(-c3c(O)cc(O)c4c3O[C@H](c3ccc(O)cc3)CC4=O)c2)Oc2cc(O)cc(O)c21`, the Potency entry in test [1], in test [2] and in [3] was “inactive” in each case. Moreover, the compound was called inactive in [8].

Take `CN1C(=O)[C@]23SS[C@@]1(C)C(=O)N2[C@H]1Nc2ccccc2[C@]1(c1c[nH]c2ccccc12)[C@@H]3O`: the Potency in test [4] is 0.747 µM (active); in test [1], 8.33 µM (active); in [2], 5.26 µM (active). In test [9], the Potency entry was “inactive”.

On to `CC(=O)O[C@@H]1C=C2C(=O)OC[C@]2(O)[C@@]2(C)CCCC(C)(C)[C@H]12`, for which the Potency in [1] is 26.4 µM (active); in [7], 0.0188 µM (active); in [3], 15.3 µM (active). In [8], the compound was called inactive. Besides, in test [9], the Potency entry is “inactive”.

Turning to `C[C@@H]1O[C@@H](O[C@@H]2[C@@H](O)[C@H](O[C@@H]3[C@@H](O)[C@@H](O)C(O[C@H]4[C@H](OC(=O)[C@]56CCC(C)(C)C[C@H]5C5=CCC7[C@@]8(C)C[C@H](O)[C@H](O[C@@H]9C[C@H](CO)[C@@H](O)[C@H](O)[C@H]9O)[C@@](C)(CO)C8[C@H](O)C[C@@]7(C)[C@]5(C)CC6)OC[C@H](O)[C@@H]4O)O[C@H]3C)OC[C@H]2O)[C@H](O)[C@H](O)[C@H]1O` (stereo partly specified), the Potency result in test [5], in test [3] and in [9] was “inactive” each time. Further, the compound was called inactive in test [8].

Turning to `CC(C)=CCC[C@@H](C)[C@@H]1CC[C@@]2(C)C[C@H]3C(C)=CC(=O)[C@@H]3/C(C=O)=C\C[C@H]12`, the Potency in [5] was 10.5 µM (active). In addition, the outcome in [8] was inactive. Also, in [9], the Potency entry was “inactive”.

For `C=C1[C@H]2CC[C@@]3(C=CC(=O)[C@@](C)(CCC(=O)Nc4c(O)ccc(C(=O)O)c4O)C3C2)[C@H]1O` (stereo partly specified), the Potency result in [2], in [5], in test [7] and in [3] was “inactive” throughout.

On to `C[C@@]12CCC[C@@](C)(C(=O)O)[C@H]1C[C@@H](O)[C@]13C[C@H]4C[C@H](O[C@@]4(C)C1)[C@@H]23`, for which the Potency entry in [1], in [2], in test [5], in test [7] and in test [3] was “inactive” throughout.

Regarding `CC[C@@H]1C[C@@]2(CC)OC(=O)[C@@]3(CC)OC(=O)[C@@H]1[C@@H]23`, the Potency result in [2], in test [5] and in test [3] was “inactive” each time. Also, the compound was called inactive in [8].

Take `CC1(C)C=Cc2c(ccc3c2OC[C@@H](c2ccc(O)cc2O)C3)O1`: the Potency result in [4] and in test [1] was “inactive” throughout. Besides, in [8], the compound was called inactive.

Take `CS/C=C/C(N)=O`: the Potency entry in [1], in test [2] and in test [7] was “inactive” throughout.

`CC12C[C@]3(O)O[C@@H](O1)[C@]1(COC(=O)c4ccccc4)[C@@H]3CC21OC1OC(CO)C(O)C(O)C1O` (stereo partly specified): the Potency entry in test [2], in test [5], in [6] and in test [7] was “inactive” each time.

On to `COc1ccc(CCCc2cc(O)c(OC)c(O)c2)c(O)c1O`, for which the Potency result in test [1], in [2] and in [3] was “inactive” in each case.

Consider `O=C(O)Cc1c[nH]c2ccccc12`, for which the Potency result in test [1], in test [2], in test [6] and in [3] was “inactive” in each case. In addition, the compound was classed as inactive in test [8].

For `OCc1ccc2ocnc2c1`, the Potency entry in test [2], in [5], in test [6], in test [7] and in test [9] was “inactive” each time. Moreover, in [8], the result was inactive.

On to `O=Cc1ccc2n1C[C@@]1(C[C@H](O)[C@@H](CO)O1)OC2`, for which the Potency entry in [2], in test [5], in test [6], in test [7] and in test [3] was “inactive” throughout. For the same compound, in test [8], the outcome was inactive.
